High-throughput results: PubChem, Broad Institute
Only some compounds are listed: those with a hit (about 0.54% of all), similar ones and a draw of the others.
TcdB inh: TcdB glycohydrolase inhibitors, primary screen, biochemical, single point, plate reader; Toxin B (Clostridioides difficile), P18177; inhibition, % at 9.99 µM; TcdB glycohydrolase enzymatic assay; hit rate 0.24% among 350,000; AID 652162, 2013; in the data active means inhibition above about 10%
Target sequence (P18177 whole entry, looked up): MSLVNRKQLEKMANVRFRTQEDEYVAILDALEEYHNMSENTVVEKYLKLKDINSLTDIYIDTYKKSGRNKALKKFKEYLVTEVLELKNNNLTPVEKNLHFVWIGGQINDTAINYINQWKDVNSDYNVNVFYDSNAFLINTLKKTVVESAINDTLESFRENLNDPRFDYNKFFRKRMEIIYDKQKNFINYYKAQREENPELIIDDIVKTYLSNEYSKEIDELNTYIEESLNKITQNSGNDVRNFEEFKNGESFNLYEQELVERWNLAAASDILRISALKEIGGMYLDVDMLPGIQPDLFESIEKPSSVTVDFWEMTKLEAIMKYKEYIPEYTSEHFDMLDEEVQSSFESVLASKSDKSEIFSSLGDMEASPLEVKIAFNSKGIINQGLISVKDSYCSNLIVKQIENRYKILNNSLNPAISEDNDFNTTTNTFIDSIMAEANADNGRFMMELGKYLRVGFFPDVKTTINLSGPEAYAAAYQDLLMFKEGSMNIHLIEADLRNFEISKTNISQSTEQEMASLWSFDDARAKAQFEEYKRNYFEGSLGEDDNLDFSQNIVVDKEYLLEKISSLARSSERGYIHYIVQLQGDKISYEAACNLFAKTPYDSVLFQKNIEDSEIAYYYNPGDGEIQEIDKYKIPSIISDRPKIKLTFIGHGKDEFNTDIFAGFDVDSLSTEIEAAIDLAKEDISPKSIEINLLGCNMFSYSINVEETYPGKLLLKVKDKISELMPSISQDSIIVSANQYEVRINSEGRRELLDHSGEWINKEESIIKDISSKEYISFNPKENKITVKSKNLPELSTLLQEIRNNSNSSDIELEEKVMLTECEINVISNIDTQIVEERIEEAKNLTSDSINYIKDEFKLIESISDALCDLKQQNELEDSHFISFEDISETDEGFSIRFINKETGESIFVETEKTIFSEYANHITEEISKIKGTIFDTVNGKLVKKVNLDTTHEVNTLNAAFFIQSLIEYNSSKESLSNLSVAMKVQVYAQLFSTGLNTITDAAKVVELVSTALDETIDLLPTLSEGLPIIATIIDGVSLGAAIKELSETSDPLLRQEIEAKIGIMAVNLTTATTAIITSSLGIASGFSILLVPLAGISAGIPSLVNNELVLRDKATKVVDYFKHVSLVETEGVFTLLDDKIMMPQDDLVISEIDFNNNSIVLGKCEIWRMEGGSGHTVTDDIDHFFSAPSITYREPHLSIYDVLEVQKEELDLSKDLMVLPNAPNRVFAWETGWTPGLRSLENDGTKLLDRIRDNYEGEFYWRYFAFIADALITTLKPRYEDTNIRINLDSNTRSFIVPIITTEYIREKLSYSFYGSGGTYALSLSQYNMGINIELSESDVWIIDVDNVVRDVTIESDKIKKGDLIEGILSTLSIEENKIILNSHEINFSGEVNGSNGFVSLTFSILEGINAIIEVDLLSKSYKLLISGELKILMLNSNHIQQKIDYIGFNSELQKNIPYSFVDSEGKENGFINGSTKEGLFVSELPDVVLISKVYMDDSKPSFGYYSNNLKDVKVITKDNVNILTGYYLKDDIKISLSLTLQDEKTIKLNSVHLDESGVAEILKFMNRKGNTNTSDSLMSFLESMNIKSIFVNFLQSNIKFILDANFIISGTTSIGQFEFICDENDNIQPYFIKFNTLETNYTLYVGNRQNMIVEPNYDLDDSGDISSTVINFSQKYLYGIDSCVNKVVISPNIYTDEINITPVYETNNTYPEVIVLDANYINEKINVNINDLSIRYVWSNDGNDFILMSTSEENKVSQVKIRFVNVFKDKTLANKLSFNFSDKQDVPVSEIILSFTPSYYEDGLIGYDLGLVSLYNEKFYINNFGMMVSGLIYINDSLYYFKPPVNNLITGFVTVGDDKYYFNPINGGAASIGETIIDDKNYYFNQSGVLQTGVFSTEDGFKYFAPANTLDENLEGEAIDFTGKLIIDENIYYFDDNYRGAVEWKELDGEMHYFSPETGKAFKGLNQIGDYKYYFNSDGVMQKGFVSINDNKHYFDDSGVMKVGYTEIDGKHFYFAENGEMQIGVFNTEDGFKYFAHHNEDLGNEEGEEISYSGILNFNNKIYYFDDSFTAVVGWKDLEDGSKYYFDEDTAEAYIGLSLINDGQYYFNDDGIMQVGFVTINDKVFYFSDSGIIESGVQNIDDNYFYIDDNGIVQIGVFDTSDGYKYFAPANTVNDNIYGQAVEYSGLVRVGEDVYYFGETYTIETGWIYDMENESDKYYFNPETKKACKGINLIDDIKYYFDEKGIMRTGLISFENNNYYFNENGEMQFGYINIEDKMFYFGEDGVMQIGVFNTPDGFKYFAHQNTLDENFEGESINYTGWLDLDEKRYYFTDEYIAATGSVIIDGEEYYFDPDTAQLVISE
BioA inh: M. tuberculosis BioA enzyme inhibitors, primary screen, biochemical, plate reader, single point, HTS; purified M. tuberculosis BioA enzyme; inhibition, % at 9.99 µM; hit rate 0.096% among 360,000; in the data active means inhibition above about 40%
FadD28 FP inh: inhibitors of FadD28 bisubstrate probe binding, primary screen, biochemical, fluorescence polarization, single point. Mycobacterium tuberculosis FadD28 fatty-acid-AMP ligase. inhibition, % at 12.5 µM. hit rate 0.22% among 360,000; in the data active means inhibition above about 8.5%, passing the limit was not always enough
Vc quorum ag: inducers of Vibrio cholerae quorum light production without autoinducers, primary screen, BH1578 luxS cqsA deficient, single point | V. cholerae BH1578 lux reporter, luminescence, 6 h | activation, % at 18.7 µM | hit rate 0.16% among 350,000; in the data active means activation mostly above about 9.7%, no sharp cut-off
An asterisk follows results filed as active.

COc1cc(/C=N/NC(=O)C2COc3ccccc3O2)ccc1O (configuration not stated) was read as TcdB inh 14*, FadD28 FP inh -5 and Vc quorum ag inactive.
Screening COc1ccc(C(=O)Oc2cccc3cccnc23)cc1[N+](=O)[O-] returned TcdB inh 1, FadD28 FP inh -2 and Vc quorum ag -6.
Screening Cc1ccc(Nc2n[nH]c(=S)s2)cc1 returned TcdB inh 2, BioA inh 0, FadD28 FP inh 1 and Vc quorum ag -1.
For Cc1cc(C(=O)NNC(=O)c2ccc(Cl)cc2)c2ccccc2n1 the results were TcdB inh 0, BioA inh 0, FadD28 FP inh 0 and Vc quorum ag 25*.
Cc1cc(C=C2C(=O)c3ccccc3C2=O)c(C)n1-c1ccc(C(=O)O)cc1 was read as TcdB inh 27*, FadD28 FP inh -1 and Vc quorum ag inactive.
COc1ccc(NC(=O)Nc2ccc3c(c2)CC(=O)N([C@H](C)CO)C[C@H](C)[C@H](CN(C)Cc2ccc4c(c2)OCO4)O3)cc1 was read as TcdB inh 0 and BioA inh 0.
COc1ccccc1C(=O)Nc1cccc(C(=O)c2ccccc2)c1 was read as TcdB inh 1, BioA inh 0, FadD28 FP inh -6 and Vc quorum ag 0.
For COc1ccc(-c2nc(N)ncc2-c2ccccc2OC)c(O)c1 the results were TcdB inh 13*, BioA inh 0, FadD28 FP inh 0 and Vc quorum ag inactive.
CCCNC(=O)C[C@H]1CC[C@@H]2[C@H](COc3ccc(NC(=O)c4ccc(Cl)cc4)cc3C(=O)N2C)O1 was read as TcdB inh 15* and BioA inh 6.
Screening CCCNC(=O)N1CC2(CCN(CC3CC3)CC2)c2c(n(C)c3cc(OC)ccc23)[C@@H]1CO returned TcdB inh 0.
CC(=O)N1CC[C@H]2[C@@H]1c1cc(-c3cccc(F)c3)ccc1N(C)[C@H]2CO was read as TcdB inh 1 and BioA inh 25.
COc1ccc(S(=O)(=O)N2CCC[C@H]2C(=O)N2CCC[C@H]2C(=O)NCc2ccncc2)cc1C was read as TcdB inh 10*.
For CCCNC(=O)Nc1ccc2c(c1)OC[C@H](C)N(Cc1ccncc1)C[C@@H](C)[C@@H](OC)CN(C)C2=O the results were TcdB inh -1 and BioA inh -2.
C[C@H]1CN([C@@H](C)CO)C(=O)c2cc(NC(=O)CCC(F)(F)F)ccc2O[C@H]1CN(C)S(=O)(=O)c1cn(C)cn1 was read as TcdB inh 1 and BioA inh 0.
For Oc1c(Br)c(Br)c(Br)c(Br)c1Br the results were BioA inh 3, FadD28 FP inh 41* and Vc quorum ag 0.
CC(C)NC(=O)Nc1ccc2c(c1)C(=O)N([C@@H](C)CO)C[C@@H](C)[C@@H](CN(C)Cc1ccc(C(=O)O)cc1)O2 was read as TcdB inh 0 and BioA inh -2.
Screening C[C@@H]1CN([C@@H](C)CO)C(=O)c2cc(NS(=O)(=O)c3cn(C)cn3)ccc2O[C@@H](C)CCCCO[C@@H]1CN(C)C(=O)NC1CCCCC1 returned TcdB inh 0 and BioA inh 0.
Screening CO[C@H]1CN(C)C(=O)c2cc(NC(=O)Nc3cc(F)ccc3F)ccc2OC[C@@H](C)N(C(=O)c2cnccn2)C[C@@H]1C returned TcdB inh 0 and BioA inh 1.
`CCCC#Cc1cnc2c(c1)C(=O)N([C@@H](C)CO)C[C@@H](C)[C@@H](CN(C)C(=O)Cc1ccncc1)O2` gave TcdB inh 1 and BioA inh -1.
CC1=NN(c2nc(-c3ccc(F)cc3)cs2)C(=O)C1 was read as BioA inh -3, FadD28 FP inh 18* and Vc quorum ag inactive.
C[C@@H]1CN([C@H](C)CO)C(=O)c2cc(NC(=O)CCCN(C)C)ccc2O[C@@H](C)CCCCO[C@H]1CN(C)C(=O)Nc1ccc(F)cc1 was read as TcdB inh 1 and BioA inh 2.
For C[C@@H]1CCCCO[C@H](CN(C)C(=O)c2ccccc2)[C@@H](C)CN([C@@H](C)CO)C(=O)c2cc(NC(=O)C3CCCCC3)ccc2O1 the results were TcdB inh 0 and BioA inh 1.
Screening COc1ccc(CC(=O)N2CCC(c3ccccc3)C2)cc1 (configuration not stated) returned TcdB inh 1, FadD28 FP inh -2 and Vc quorum ag 0.
`COc1ccccc1NC(=O)Cn1cnc2c(oc3nc4c(cc32)CCCC4)c1=O` gave TcdB inh 0, BioA inh 0, FadD28 FP inh 25* and Vc quorum ag 0.
COc1ccc(S(=O)(=O)N2CCC[C@H]2C(=O)N2CCC[C@H]2C(=O)NCc2ccccc2)cc1C was read as TcdB inh 4.
For COc1ccc(C2CC(C(F)(F)F)n3nc(C(=O)N(C)Cc4cn(C)nc4C)c(Cl)c3N2)cc1 (configuration not stated) the results were BioA inh 1, FadD28 FP inh -2 and Vc quorum ag active.
For Cc1ccc(S(=O)(=O)c2c(CO)c(-c3ccccc3)nn2C)cc1 the results were TcdB inh 1, FadD28 FP inh 3 and Vc quorum ag -1.
`O=C1NN(c2ccc(Cl)c(Cl)c2)C(=O)/C1=C/c1ccc(-c2ccccc2C(=O)O)o1` gave TcdB inh 2, BioA inh -4, FadD28 FP inh 13* and Vc quorum ag -1.
Screening COc1cc(/C=N/NC(=O)C2(O)c3ccccc3-c3ccccc32)ccc1O returned TcdB inh 10*, BioA inh 0, FadD28 FP inh -2 and Vc quorum ag 0.
`CO[C@H]1O[C@H](CO)[C@@H](OC(=O)Nc2ccccc2)[C@H](OC(=O)Nc2ccccc2)[C@H]1OC(=O)Nc1ccccc1` gave TcdB inh 1 and BioA inh 3.
For CC(C)NC(=O)Nc1ccc2c(c1)CC(=O)N([C@@H](C)CO)C[C@H](C)[C@@H](CN(C)Cc1ccc(C(=O)O)cc1)O2 the results were TcdB inh 0 and BioA inh -4.
For C[n+]1c2ccccc2nc2ccc(NCCO)cc21 the results were TcdB inh 4, BioA inh 6, FadD28 FP inh 44* and Vc quorum ag 0.
Screening CC(Sc1nnc(CNc2cccc3ccccc23)n1-c1ccccc1)C(=O)N/N=C/c1ccco1 (configuration not stated) returned BioA inh -2, FadD28 FP inh 25* and Vc quorum ag 2.
COCC(=O)Nc1ccc2c(c1)C(=O)N(C)[C@H]1CC[C@H](CC(=O)NC3CCCC3)O[C@H]1CO2 was read as BioA inh 5.
Screening C[C@@H]1CN([C@@H](C)CO)C(=O)c2cc(NC(=O)C3CC3)ccc2O[C@H]1CN(C)C(=O)Nc1ccc(F)cc1 returned TcdB inh 1 and BioA inh 0.
`C[C@H](CO)N1C[C@H](C)[C@@H](CN(C)S(=O)(=O)c2cccs2)Oc2ccc(NC(=O)Nc3ccc(C(F)(F)F)cc3)cc2C1=O` gave TcdB inh 1, BioA inh 0, FadD28 FP inh 27* and Vc quorum ag inactive.
`C=CCOc1ccc(/C=C2\SC(=S)N(NS(=O)(=O)c3ccccc3)C2=O)cc1` gave TcdB inh 2, FadD28 FP inh 12* and Vc quorum ag inactive.
For Nc1ccc(C(=O)c2ccc3c(c2)OCCO3)cc1N the results were TcdB inh 14*, BioA inh 0, FadD28 FP inh -5 and Vc quorum ag -1.
For C[C@H]1CN([C@@H](C)CO)C(=O)c2cccc(NC(=O)Nc3ccc(F)cc3)c2O[C@@H]1CN(C)S(C)(=O)=O the results were BioA inh 1.
